Source: PubChem BioAssay (several laboratories)
Only some compounds are listed: those with a hit (about 1.8% of all), similar ones and a draw of the others.
Mot1-301 SUMO = inhibitors of SUMOylation pathway: yeast Mot1-301 growth rescue; growth rescue, % at 18.8 µM; S. cerevisiae Mot1-301 growth rescue, ATP luminescence, 38.5C; percent above DMSO median, 100 means doubled; 1% of 320,000 active;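 active means every valid replicate shows activation above 250% relative to neutral control wells; inactive means the rest, any valid replicate at or below 250%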;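 further: OY570 slx delta 5 strain wells were the positive control but not used for scaling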
PolyA inhibitor = yeast polyadenylation inhibition; S. cerevisiae SKY197-pL101 polyadenylation reporter, beta-gal luminescence; efflux-impaired pdr1/pdr3 knockout yeast; score 100 = 6 SD above DMSO; activity score, % at 12 µM; 0.02% of 300,000 active;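 active means lowest replicate activity score at least 50, where 100 means six control SD above control mean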;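 further: yeast exposed to compound for 9 h at 30 °C; higher score means more reporter readthrough which indicates perturbed polyadenylation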
NALP3 yeast inh = inhibitors of NALP3 inflammasome in yeast; Yeast reconstituted NLRP3/ASC/caspase-1, beta-gal luminescence, 24 h; inhibition, % at 10 µM; 0.39% of 330,000 active; AID 2825;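 active means inhibition of 50% or more; inactive means inhibition below 50%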;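 further: plate controls were induced DMSO wells for no effect and uninduced yeast grown without galactose for full effect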
NALP1 yeast inh = blocks the NALP1 inflammasome reconstituted in yeast; S. cerevisiae NALP1/ASC/caspase-1 growth, X-gal OD620, 72 h; inhibition, % at 10 µM; AID 2071; 0.61% of 280,000 active; in the data active means inhibition mostly above about 24%, no sharp cut-off; inactive means mostly below about 32%
Numbers without * were called inactive; i = inactive; · = not tested or not shown.

SMILES	Mot1-301 SUMO	PolyA inhibitor	NALP3 yeast inh	NALP1 yeast inh
COc1ccc(/C=C/C(=O)N2CCN(c3ccccc3)CC2)cc1S(=O)(=O)N1CCOCC1	-18	4	-4	-6
CCOCCN1CCN(c2c3c(nc4cc(-c5ccc(F)cc5)nn24)CCC3)CC1	·	-1	·	32
COc1ccc(OC)c(C2=NOC(C(=O)Nc3cc(C)on3)C2)c1 (stereo unspecified)	3	-16	-3	34*
C=CCC[C@@H](Cc1ccc(F)cc1)C(=O)O[C@H](CNC(=O)[C@@H](CC=C)CC(=O)N[C@H](CO)Cc1ccccc1)c1ccccc1	·	·	15	·
COc1cccc(NC(=O)CN(C)C(=O)c2cc(S(=O)(=O)NCc3ccccc3)ccc2C)c1	-8	-10	25	-10
CC(=O)Nc1nc2ccc(Br)cc2s1	24	-16	0	29*
O=C(Nc1cccnc1)c1cc(-c2ccc(Br)cc2)on1	142	5	23	34
COc1ccccc1CC(=O)Nc1ccc(-c2noc(COc3ccc(Cl)c(C)c3)n2)cc1	53	-1	10	23
CN1CCc2c(sc3c2C(=O)NC(/C=C\c2ccccc2)N3)C1 (stereo unspecified)	2	10	13	-4
COc1cc(OC)cc(C(=O)N[C@H](C(=O)Nc2cccc(S(=O)(=O)N3CCCC3)c2)C(C)C)c1	720*	2	-4	·
CCC(=O)NCCCOc1ccccc1	35	5	26	27*
O=C1C2C3C=CC(CO)(O3)C2C(=O)N1c1ccc(-c2ccccc2)cc1 (stereo unspecified)	324*	-73	26	29
CC1CCCN(C(=O)COC(=O)C2CCN(S(=O)(=O)c3ccc(Cl)c(C(F)(F)F)c3)CC2)C1 (stereo unspecified)	i	6	18	·
Nc1nc(CSc2nc3ccccc3[nH]2)nc(N2CCOCC2)n1	317*	-6	15	-2
COc1ccc(/C=C/c2nc3ccccc3n2Cc2ccccc2OC)cc1	323*	-28	-6	23
O=C(Nc1cnccn1)c1csc2ccccc12	6	4	20	8
CCn1cc(C(=O)O)c(=O)c2cnc(N3CCN(C(=S)NC(=O)c4ccc(Br)cc4)CC3)nc21	-9	11	6	6
COc1ccc(OC)c(NC(=O)c2nnn(Cc3ccccc3C)c2N)c1	17	-6	22	10
NCCCn1c(C(=O)c2ccc(Cl)cc2)c2ccc([N+](=O)[O-])cc2[n+]1[O-]	-1	3	26	·
COc1ccc(S(=O)(=O)n2[nH]c(=O)c(CCO)c2C)cc1	-8	5	4	29*
COc1ccc(-c2cc(C(=O)N/N=C/c3ccc4c(c3)OCO4)c3ccccc3n2)c(OC)c1	-13	-4	12	-2
O=C(Nc1ccccc1Cl)N1CCN(c2ccc3nnc(-c4ccc(F)cc4)n3n2)CC1	0	11	7	9
CCc1ccc(NC2=NCC(c3ccccc3)S2)cc1 (stereo unspecified)	3	14	24	35*
O=C(Cn1c(=O)oc2cc(S(=O)(=O)N3CCCC3)ccc21)N1CCN(c2ccccc2)CC1	-11	14	14	39*
COc1ccc(CCn2c(-c3ccc(Cl)cc3)n[nH]c2=S)cc1OC	-15	8	18	33*
SMILES	Mot1-301 SUMO	PolyA inhibitor	NALP3 yeast inh	NALP1 yeast inh
Cc1ccc(C)c(NC(=O)C(NCC(C)(C)N2CCOCC2)c2ccccc2)c1 (stereo unspecified)	767*	5	5	2
Cc1ccc(C(=O)O/N=C(\N)c2ccccn2)c(C)c1	360	-6	36	3
Oc1ccccc1N1CCN(c2nnnn2-c2ccccc2)CC1	439*	-8	6	11
O=C(N/N=C/c1ccc(C(=O)O)cc1)C(=O)N1CCCCCC1	5	-11	19	13
COc1ccc2c(c1)OC[C@H]1[C@H]2N2C(=O)c3cc(OC)ccc3NC(=O)[C@@]2(C)[C@H]1c1ccccc1	356*	·	-10	·
O=C(CSc1n[nH]c(-c2cccs2)n1)N1CCOCC1	0	·	3	·
CC(=O)Nc1ncnc2c1c(-c1ccc(Cl)cc1)nn2C(C)(C)C	118	-46	49	42*
O=c1[nH]c2ccccc2nc1C(F)(F)F	-11	2	7	37*
COc1ccc(CN(C)C(=O)C23CC4CC(CC(C4)C2)C3)c(OC)c1	328*	-10	17	-9
Cc1cc(C(C)(C)C)cc(C)c1COC(=O)C1CCC(=O)N1 (stereo unspecified)	-5	-4	23	4
COc1ccc(-n2cc(-c3ccc(Br)cc3)[nH]c2=S)cc1	-9	-7	16	15
Cc1cc(OCc2nc(-c3cccnc3)no2)c(C)cc1Br	43	-9	12	30
Cc1nnc(NC(=O)C(C)Oc2ccc3c(C)cc(=O)oc3c2)s1 (stereo unspecified)	-18	-3	1	20
O=C(/C=C/c1cccc([N+](=O)[O-])c1)c1cccs1	0	2	26	40
Cc1cccc(C)c1NC(=O)CN1C(=O)S/C(=C\c2cccn2C)C1=O	17	-11	8	40*
CC(C)CCNC(=O)CCCOc1ccccc1	13	-2	2	2
CCC1S/C(=C(\C#N)C(=O)NCc2ccco2)N(c2ccc(Br)cc2)C1=O (stereo unspecified)	8	5	11	22*
c1ccc(C2OCC3(CO2)COC(c2ccccc2)OC3)cc1 (stereo unspecified)	·	30	11	-24
O=C(COc1ccc2c(c1)oc(=O)c1ccccc12)NCC1CCC(C(=O)O)CC1 (stereo unspecified)	620*	5	7	-2
COc1ccc2c(c1)OC[C@H]1[C@H]2N2C(=O)c3cc(Cl)ccc3NC(=O)[C@@]2(C)[C@H]1c1ccccc1	157	·	6	·
CCCN(Cc1ccccc1)C(=S)NC(=O)c1ccccc1[N+](=O)[O-]	158	-20	33	17
COc1ccc(Cl)cc1NC(=S)N1CCN(C(=O)c2ccco2)CC1	357*	-8	3	13
CCCn1c(SCC(=O)Nc2ccc(OCC)cc2)nnc1C(C)C	344*	-12	13	-25
Cc1ccc(CN2C(=O)CCSc3ccc(Cl)cc32)cc1	1	-18	11	36*
O=C(/C=C/c1cccc([N+](=O)[O-])c1)Nc1ccc(NC(=O)c2cccs2)cc1	474*	-20	-9	17
SMILES	Mot1-301 SUMO	PolyA inhibitor	NALP3 yeast inh	NALP1 yeast inh
CCOC(=O)c1c(N2C(=O)C=CC2=O)sc(C)c1C	156	-106	5	53*
Oc1ccc(N=Nc2ccc3c(c2)OCCO3)c2cccnc12	-8	-7	26	6
Cc1ccnc(SCC(=O)Nc2cc(C)on2)n1	-2	3	12	-6
c1ccc(-c2nnc3ccc(N4CCC5(CC4)OCCO5)nn23)cc1	2	9	3	-3
CN1CCc2c(n(CC(O)CNCc3ccccc3)c3ccccc23)C1=O (stereo unspecified)	2	26	7	10
CC1CCN(C(=O)COC(=O)c2ccc(Br)o2)CC1	-1	-10	25	34*
COc1cc(C)c(Br)cc1S(=O)(=O)NCc1ccncc1	-10	8	3	14
c1ccc2c(Nc3ccc4c(c3)OCCO4)c3c(nc2c1)CCCC3	3	-9	7	29*
